We go through 19 compounds from PubChem BioAssay (NCATS).

In test [1] the target is Lysosomal acid glucosylceramidase (Homo sapiens) (UniProt P04062). The experiment in a line: Glucocerebrosidase-p2 (AID 348; in the data active = potency below about 10 µM; note: potency is the fitted concentration of half-maximal effect). The following applies: purified GBA, blue fluorogenic substrate, 40 min. The essentials:
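Normal human glucocerebrosidase (0.2 nM) with blue fluorogenic substrate (80 uM final) in citrate/phosphate pH 5.9 with 10mM sodium taurocholate, 0.01% tween-20; 40 min RT, NaOH/glycine stop; fluorescence Ex 365/Em 440; AC50 from a titration from 0.6 nM upwards.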

Test [2] is described as follows: AP1 Signaling Pathway (AID 357).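 Note: ME-180 reporter cells stimulated with EGF at its EC50 level; % is set by controls: 0 for no effect and ±100 for the full control effect.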 Particulars: ME-180 AP-1-bla reporter, EGF-induced, beta-lactamase ratio, 5 h; at 7.69 µM (top of the series) unless noted. The essentials:
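Beta-lactamase reporter under AP-1 response element, ME-180 background. Stimulus: EC50 EGF. Compound exposure 5 h, 37 °C. Detection: CCF4, 2.5 h RT, 460/530 nm. Values: AC50 from titration.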

Test [3] can be described thus: NFAT Signaling Pathway (AID 444).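 Note: carbachol stimulus at about its EC50 of 1 µM final; % is set by controls: 0 for no effect and ±100 for the full control effect.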 Particulars: Jurkat NFAT-bla M1, carbachol, beta-lactamase ratio, 5 h; at 7.69 µM (top of the series) unless noted. The essentials:
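Jurkat cells carrying an NFAT-driven β-lactamase reporter and co-transfected muscarinic M1 receptor were treated with compound plus carbachol (1 uM final, an EC50 level) for 5 h at 37 °C. CCF4 loading followed for 1 h at RT; 460/530 nm ratio gave %activity.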

Test [4] deals with Glucocorticoid receptor (Homo sapiens) (UniProt P04150). Put plainly: GR-GFP Redistribution (AID 450;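 active = compounds whose dose series gives a full or clear partial fitted curve of increased nuclear translocation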; note: potency is the fitted concentration of half-maximal effect). Particulars: U2OS GR-GFP nuclear translocation, laser cytometry, 2 h.
Sequence of Glucocorticoid receptor (Homo sapiens) (P04150 whole entry, looked up): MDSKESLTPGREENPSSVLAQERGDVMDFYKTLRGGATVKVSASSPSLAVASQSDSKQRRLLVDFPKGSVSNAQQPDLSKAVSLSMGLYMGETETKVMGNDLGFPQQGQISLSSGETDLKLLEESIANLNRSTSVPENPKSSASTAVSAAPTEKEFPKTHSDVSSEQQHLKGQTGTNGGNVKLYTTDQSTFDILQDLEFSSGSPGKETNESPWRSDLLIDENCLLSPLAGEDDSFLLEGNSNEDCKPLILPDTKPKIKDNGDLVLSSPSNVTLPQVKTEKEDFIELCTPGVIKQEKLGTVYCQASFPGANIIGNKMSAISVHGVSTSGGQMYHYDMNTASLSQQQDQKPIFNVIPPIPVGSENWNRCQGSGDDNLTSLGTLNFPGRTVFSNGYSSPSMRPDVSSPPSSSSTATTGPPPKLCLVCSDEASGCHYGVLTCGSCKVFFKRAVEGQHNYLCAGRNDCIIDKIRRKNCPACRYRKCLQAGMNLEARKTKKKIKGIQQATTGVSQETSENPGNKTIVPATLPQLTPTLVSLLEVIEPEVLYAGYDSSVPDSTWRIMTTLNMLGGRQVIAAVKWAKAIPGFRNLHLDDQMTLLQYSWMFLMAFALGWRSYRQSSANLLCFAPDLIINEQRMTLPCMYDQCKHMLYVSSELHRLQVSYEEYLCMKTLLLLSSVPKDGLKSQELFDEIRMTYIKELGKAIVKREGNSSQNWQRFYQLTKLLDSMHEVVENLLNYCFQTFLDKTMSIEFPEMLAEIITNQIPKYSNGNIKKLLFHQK
Test [5] has the same target. Put plainly: GR-EFC Redistribution (AID 451; calls by dose curve; note: potency is the fitted concentration of half-maximal effect). Particulars: CHO-K1 GR-EFC translocation, beta-gal luminescence, 2 h. The essentials:
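CHO-K1 cells stably expressing nuclear-localized β-gal enzyme acceptor and GR fused C-terminally to the enzyme donor fragment; ligand-driven nuclear translocation restores β-gal by complementation. Compounds titrated up to 46 uM final, 2 h at 37 °C; luminescence read.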

Test [6] has as its target Mitogen-activated protein kinase 10 (Mus musculus) (UniProt Q61831). The experiment in a line: JNK3 AlphaScreen Assay (AID 530).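 Note: kinase came from lysate of stimulated human HepG2 cells; signal reports phosphorylation of biotinylated GST-cJun 1-79 at Ser73 with 10 µM ATP; % is set by controls: 0 for no effect and ±100 for the full control effect.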 The following applies: JNK3 lysate, c-Jun phosphorylation; series mostly up to 11.4 µM. The method, boiled down:
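Phosphorylation of biotinylated GST-cJun(1-79) at Ser73 is measured by AlphaScreen proximity luminescence. Enzyme is JNK3 in HepG2 lysates activated with interleukin-1beta and tumor necrosis factor alpha; ATP is 10 uM final.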

Test [7] has as its target 3',5'-cyclic-AMP phosphodiesterase 4B (Homo sapiens) (UniProt Q07343). Put plainly: qHTS Assay for Inhibitors of PDE-IV (AID 607; active = well fitted activation curve with a large enough effect in the main read-out, with a control signal flat, not every such curve was filed as active; note: % of control where 0% means no effect). Particulars: HEK293 ACTOne CNG channel cells, membrane potential fluorescence; series mostly up to 22.9 µM. The essentials:
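HEK293 ACTOne cells with CNG channel (1000/well), endogenous PDE4; membrane potential dye, compounds up to 22.9 uM final. Fluorescence Ex 535/Em 590; RO 20-1724 (100 uM final) as reference.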
(In general: Quantitative high-throughput screening tests each substance at several concentrations.)

Test [8] is described as follows: Stat Signaling Pathway (AID 446).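 Note: ME-180 cervical cancer cells given 40 pM IL-6 alongside compound; SIE-controlled beta-lactamase reporter measured as 460/530 nm FRET emission ratio; % is set by controls: 0 for no effect and ±100 for the full control effect.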 The following applies: ME-180 (cervical carcinoma) SIE beta-lactamase reporter, IL-6 stimulated, 5 h; at 7.69 µM (top of the series) unless noted. The essentials: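 Normalization used AC90 stimulation (300 pM IL-6) and AC90 inhibition (125 nM pan-JAK inhibitor at 40 pM IL-6). The underlying signal is SIE-driven beta-lactamase in ME-180 cells after 5 h IL-6 exposure with compound.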

For test [9], the target named is Cytochrome P450 2C9 (Homo sapiens) (UniProt P11712). The experiment in a line: qHTS Assay for Inhibitors and Substrates of Cytochrome P450 2C9 (AID 883; active = well fitted curve in the direction sought with a large enough effect; an effect the other way counts as inactive or inconclusive; note: % is set by controls: 0 for no effect and ±100 for the full control effect; nearly all actives have a fitted effect of over 60% in size). The following applies: recombinant CYP2C9, luciferin-H luminescence, 60 min; series mostly up to 11.4 µM. The essentials: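 CYP2C9 deoxyluciferin hydroxylation, 37C, 60 min with NADPH regeneration; 10nM enzyme, 100uM Luciferin-H (KM). Glo detection reagent stopped reaction; luminescence normalized to sulphaphenazole (57uM) full inhibition.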
Sequence of Cytochrome P450 2C9 (Homo sapiens) (P11712 whole entry, looked up): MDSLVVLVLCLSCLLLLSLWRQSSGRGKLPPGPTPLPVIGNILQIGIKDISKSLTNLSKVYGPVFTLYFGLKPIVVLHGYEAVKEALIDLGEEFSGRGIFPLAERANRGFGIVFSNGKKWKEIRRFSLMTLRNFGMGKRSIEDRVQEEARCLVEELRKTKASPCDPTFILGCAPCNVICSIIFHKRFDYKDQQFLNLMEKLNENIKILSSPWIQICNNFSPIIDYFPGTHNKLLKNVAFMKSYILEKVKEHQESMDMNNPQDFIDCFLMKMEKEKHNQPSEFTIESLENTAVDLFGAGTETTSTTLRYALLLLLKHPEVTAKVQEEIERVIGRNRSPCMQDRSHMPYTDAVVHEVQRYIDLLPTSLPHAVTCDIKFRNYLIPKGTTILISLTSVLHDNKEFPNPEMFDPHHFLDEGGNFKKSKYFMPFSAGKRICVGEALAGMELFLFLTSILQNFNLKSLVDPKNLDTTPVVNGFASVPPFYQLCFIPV

The target of test [10] is Cytochrome P450 3A4 (Homo sapiens) (UniProt P08684). Put plainly: qHTS Assay for Inhibitors and Substrates of Cytochrome P450 3A4 (AID 884; active = well fitted curve in the direction sought with a large enough effect; an effect the other way counts as inactive or inconclusive; note: % is set by controls: 0 for no effect and ±100 for the full control effect; nearly all actives have a fitted effect of over 50% in size). Particulars: recombinant CYP3A4, Luciferin-PPXE luminescence; series mostly up to 57.1 µM. The method, boiled down: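 Luminescent readout of luciferin produced by CYP3A4 (20 nM) dealkylation of Luciferin-PPXE, 25 uM (its KM). NADPH-driven reaction ran 60 min at RT after 10 min compound preincubation; data scaled to 57 uM ketoconazole as 100% inhibition.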
Sequence of Cytochrome P450 3A4 (Homo sapiens) (P08684 whole entry, looked up): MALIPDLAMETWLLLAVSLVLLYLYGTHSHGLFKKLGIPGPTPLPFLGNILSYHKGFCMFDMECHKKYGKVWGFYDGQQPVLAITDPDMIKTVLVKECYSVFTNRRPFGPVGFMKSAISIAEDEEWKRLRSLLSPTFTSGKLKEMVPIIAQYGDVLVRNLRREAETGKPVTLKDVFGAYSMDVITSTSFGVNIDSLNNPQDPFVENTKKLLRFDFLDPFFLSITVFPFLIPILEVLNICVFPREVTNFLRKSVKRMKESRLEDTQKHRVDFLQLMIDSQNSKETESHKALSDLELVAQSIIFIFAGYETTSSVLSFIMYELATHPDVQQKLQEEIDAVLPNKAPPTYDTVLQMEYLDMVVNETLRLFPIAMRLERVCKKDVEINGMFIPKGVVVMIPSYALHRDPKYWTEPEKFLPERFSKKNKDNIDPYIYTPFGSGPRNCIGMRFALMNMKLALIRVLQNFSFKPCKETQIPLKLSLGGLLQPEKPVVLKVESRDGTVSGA

Test [11] has as its target Cytochrome P450 2D6 (Homo sapiens) (UniProt P10635). The experiment in a line: qHTS Assay for Inhibitors and Substrates of Cytochrome P450 2D6 (AID 891; active = well fitted curve in the direction sought with a large enough effect; an effect the other way counts as inactive or inconclusive;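 note: luciferin methyl ether substrate demethylated by CYP2D6 with NADPH regeneration; % is set by controls: 0 for no effect and ±100 for the full control effect; nearly all actives have a fitted effect of over 60% in size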). The following applies: recombinant CYP2D6, luciferin-ME EGE luminescence; series mostly up to 11.4 µM. The method, boiled down: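 Luminescent read-out of luciferin formed by 5 nM human CYP2D6 demethylating 30 uM Luciferin-ME EGE (Km level) over 60 min at room temperature after NADPH regeneration addition. Data normalized to full inhibition by 1.43 uM quinidine.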

Test [12] deals with Cytochrome P450 2C19 (Homo sapiens) (UniProt P33261). The experiment in a line: qHTS Assay for Inhibitors and Substrates of Cytochrome P450 2C19 (AID 899; active = well fitted curve in the direction sought with a large enough effect; an effect the other way counts as inactive or inconclusive; note: nearly all actives have a fitted effect of over 60% in size; note: potency is the fitted concentration of half-maximal effect). The following applies: recombinant CYP2C19, luciferin-H EGE luminescence; series mostly up to 11.4 µM. The essentials:
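In 50mM KPO4, the reaction held 5nM enzyme and KM-level (10uM) Luciferin-H EGE; it ran 60 min at 37C after NADPH regeneration and a 10 min compound preincubation. Luminescence values were scaled to 57uM ketoconazole as complete inhibition.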

In test [13] the target is Cytochrome P450 3A4 (Homo sapiens) (UniProt P08684). Put plainly: qHTS Assay for Activators of Cytochrome P450 3A4 (AID 885; active = well fitted curve in the direction sought with a large enough effect; an effect the other way counts as inactive or inconclusive; note: nearly all actives have a fitted effect of over 65% in size). Particulars: recombinant CYP3A4, Luciferin-PPXE luminescence, 60 min; series mostly up to 11.4 µM. The essentials: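 Human CYP3A4 dealkylates Luciferin-PPXE to luciferin, which luciferase detection converts to light. Substrate was at its KM (25uM), buffer 200mM KPO4, reaction 60 min at RT.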

Molecules are shown by their SMILES. Values without a mark were called inactive. Results filed as inconclusive are left out. Calls of active or inactive are those of the source. Unless noted, calls come from the whole dose curve; as a rule, active = well fitted curve in either direction with a large enough effect (not every such curve was filed as active); inconclusive = small, poorly fitted or top-dose-only effect, or another doubt; inactive = flat fitted curve, though single readings scatter.

Sequence of 3',5'-cyclic-AMP phosphodiesterase 4B (Homo sapiens) (Q07343 whole entry, looked up): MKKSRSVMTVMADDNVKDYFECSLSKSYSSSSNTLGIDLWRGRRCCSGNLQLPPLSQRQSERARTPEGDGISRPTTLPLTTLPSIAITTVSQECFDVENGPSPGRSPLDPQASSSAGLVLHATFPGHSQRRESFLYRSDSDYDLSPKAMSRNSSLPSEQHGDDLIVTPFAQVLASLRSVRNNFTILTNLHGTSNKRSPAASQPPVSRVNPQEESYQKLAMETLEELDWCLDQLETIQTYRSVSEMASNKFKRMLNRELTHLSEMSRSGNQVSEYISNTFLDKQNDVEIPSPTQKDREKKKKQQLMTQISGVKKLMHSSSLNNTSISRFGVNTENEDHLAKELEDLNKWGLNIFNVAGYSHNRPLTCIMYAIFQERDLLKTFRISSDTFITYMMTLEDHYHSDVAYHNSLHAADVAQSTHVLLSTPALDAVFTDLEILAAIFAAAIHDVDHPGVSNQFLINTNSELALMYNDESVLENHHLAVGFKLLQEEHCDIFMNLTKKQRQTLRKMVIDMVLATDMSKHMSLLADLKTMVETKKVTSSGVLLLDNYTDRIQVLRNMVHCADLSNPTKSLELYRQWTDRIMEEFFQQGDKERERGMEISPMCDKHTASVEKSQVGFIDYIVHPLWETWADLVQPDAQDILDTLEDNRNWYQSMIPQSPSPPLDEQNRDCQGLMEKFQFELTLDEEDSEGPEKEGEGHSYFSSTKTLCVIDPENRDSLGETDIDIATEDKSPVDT
Sequence of Lysosomal acid glucosylceramidase (Homo sapiens) (P04062 whole entry, looked up): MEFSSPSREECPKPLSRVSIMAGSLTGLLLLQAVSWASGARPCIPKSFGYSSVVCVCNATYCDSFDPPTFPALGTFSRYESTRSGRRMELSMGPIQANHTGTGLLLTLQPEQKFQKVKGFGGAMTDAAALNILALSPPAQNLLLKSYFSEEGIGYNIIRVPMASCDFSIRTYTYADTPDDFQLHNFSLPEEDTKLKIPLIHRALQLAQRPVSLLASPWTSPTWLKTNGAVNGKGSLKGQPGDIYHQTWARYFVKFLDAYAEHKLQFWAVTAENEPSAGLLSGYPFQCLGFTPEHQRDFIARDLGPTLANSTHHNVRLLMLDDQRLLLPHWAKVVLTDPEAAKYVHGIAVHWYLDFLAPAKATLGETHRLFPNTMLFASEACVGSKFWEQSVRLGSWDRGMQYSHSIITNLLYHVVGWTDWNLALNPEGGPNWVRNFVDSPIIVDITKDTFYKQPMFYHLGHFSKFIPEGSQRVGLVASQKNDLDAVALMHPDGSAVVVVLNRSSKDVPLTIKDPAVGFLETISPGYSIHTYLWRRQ
Sequence of Cytochrome P450 2C19 (Homo sapiens) (P33261 whole entry, looked up): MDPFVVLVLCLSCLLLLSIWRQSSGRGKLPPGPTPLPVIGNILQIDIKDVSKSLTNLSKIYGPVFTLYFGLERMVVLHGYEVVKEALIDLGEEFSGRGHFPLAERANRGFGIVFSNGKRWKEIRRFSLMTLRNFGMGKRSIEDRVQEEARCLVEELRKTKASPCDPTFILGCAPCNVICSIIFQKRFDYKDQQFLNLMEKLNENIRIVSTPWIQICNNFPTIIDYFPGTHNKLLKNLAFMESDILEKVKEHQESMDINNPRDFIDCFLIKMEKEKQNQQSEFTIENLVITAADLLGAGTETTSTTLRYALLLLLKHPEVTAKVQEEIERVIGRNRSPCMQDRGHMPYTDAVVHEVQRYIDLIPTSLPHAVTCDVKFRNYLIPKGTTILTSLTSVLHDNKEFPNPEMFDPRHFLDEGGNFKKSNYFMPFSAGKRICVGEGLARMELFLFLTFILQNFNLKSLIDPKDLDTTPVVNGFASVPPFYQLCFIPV
Sequence of Cytochrome P450 2D6 (Homo sapiens) (P10635 whole entry, looked up): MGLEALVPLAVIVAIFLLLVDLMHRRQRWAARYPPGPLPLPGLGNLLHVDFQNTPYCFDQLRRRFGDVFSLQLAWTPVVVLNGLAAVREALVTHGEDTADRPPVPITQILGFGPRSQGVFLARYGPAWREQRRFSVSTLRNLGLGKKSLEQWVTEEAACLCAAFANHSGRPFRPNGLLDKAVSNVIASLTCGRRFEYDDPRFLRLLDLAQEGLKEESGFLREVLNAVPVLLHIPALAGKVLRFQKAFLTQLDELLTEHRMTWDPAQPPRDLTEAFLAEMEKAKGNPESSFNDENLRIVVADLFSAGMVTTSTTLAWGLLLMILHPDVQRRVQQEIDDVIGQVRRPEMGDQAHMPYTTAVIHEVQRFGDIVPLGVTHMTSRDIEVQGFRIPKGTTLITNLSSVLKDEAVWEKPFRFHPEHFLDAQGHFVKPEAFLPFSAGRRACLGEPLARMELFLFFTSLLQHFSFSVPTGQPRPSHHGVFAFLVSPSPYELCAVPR

As for `OC[C@@H]1CCC[C@H](n2cnc3c(=S)nc[nH]c32)O1`, the results for the Potency in test [1], in [4] and in test [5] were over 11.4 µM, over 46 µM and over 9.22 µM, respectively. The activity change, negative = inhibition is 1.32% in [2] and 24.8% in [3]. Besides, the Potency entry in test [6] and in test [7] was “inactive” in each case.

With `O=C(O)CN(CCN(CC(=O)O)CC(=O)O)CC(=O)O.[Cu]`, the Potency in test [1] is over 11.4 µM. The results for the activity change, negative = inhibition in test [2] and in [3] were -4.33% and 0.389%, respectively. Moreover, the activity, negative = inhibition in test [8] was 6.67%. In addition, the Potency entry in test [6] and in test [7] was “inactive” throughout.

Consider `NC(=O)SCC(=O)Nc1ccc2ncccc2c1`, for which the Potency in test [1] is over 11.4 µM; in test [4], over 46 µM; in test [5], over 9.22 µM. In addition, the activity change, negative = inhibition is 1.01% in test [2] and 12.1% in test [3]. Also, the Potency result in [6] and in test [7] was “inactive” in each case.

As for `O=C(O)CSCC(=O)c1ccccc1`, the Potency in test [1] was over 11.4 µM; in test [4], over 46 µM; in [5], over 9.22 µM. The figures for the activity change, negative = inhibition in [2], in [3] and in test [10] were 3.6%, 11.1% and -4.13% [at 11.4 µM], respectively. Further, the Potency entry in [6], in test [7], in [9], in test [11] and in test [12] was “inactive” throughout.

For `COCCn1c(=O)c(-c2ccc(OC)cc2)nc2cnc(OC)nc21`, the Potency was over 11.4 µM in test [1], over 9.22 µM in [4] and over 46 µM in [5]. For the same compound, the figures for the activity change, negative = inhibition in test [2] and in [3] were 2.45% and 8.31%, respectively. Also, the Potency entry in test [6], in [7] and in test [13] was “inactive” each time.

As for `NC(=O)NCCS[C@H]1CCCC[C@@H]1O`, the Potency in [1] is over 11.4 µM; in test [4], over 46 µM; in test [5] it was over 9.22 µM. Besides, the activity change, negative = inhibition in test [2] was 3.84%; in test [3] it was 3.5%. In addition, the Potency result in test [6] and in [7] was “inactive” in each case.

Consider `C[C@@]1(CO)[C@H](O)CC[C@]2(C)[C@@H]1CC[C@H]1C[C@H]3C[C@]12CC[C@]3(O)COC(=O)CN`, for which the Potency is over 11.4 µM in [1], over 46 µM in test [4] and over 9.22 µM in test [5]. Further, the activity change, negative = inhibition in test [2] is 5.13%; in test [3], 23.5%. The Potency result in [6] and in test [7] was “inactive” throughout.

`COc1ccc(C(=O)N2CCC3(CC2)CCN(c2ccccn2)CC3)cc1`: the figures for the Potency in test [1] and in [5] were over 11.4 µM and over 46 µM, respectively. For the same compound, the activity change, negative = inhibition is -1.45% in test [2] and -26.9% in test [3]. Also, the activity, negative = inhibition in [8] was -10.1%. The Potency result in [6] and in [7] was “inactive” throughout.

Take `O=C(O)CN(CCN(CC(=O)O)CC(=O)O)CC(=O)O.[Mn]`: the Potency in test [1] is over 11.4 µM. For the same compound, the activity change, negative = inhibition is -0.063% in test [2] and 7.91% in [3]. For the same compound, in test [8], the activity, negative = inhibition was 8.71%. For the same compound, the Potency result in [6] and in [7] was “inactive” throughout.

On to `Cc1cc(OCC(=O)O)c(Cl)cc1Cl`, for which the values for the Potency in test [1], in test [4] and in test [5] were over 11.4 µM, over 46 µM and over 9.22 µM, respectively. Further, the figures for the activity change, negative = inhibition in [2] and in [3] were 2.52% and 2.25%, respectively. In addition, the Potency result in test [6] and in test [7] was “inactive” throughout.

For the compound `CC(C)(CN)SCc1ccccc1`, the results for the Potency in [1], in test [4] and in [5] were over 11.4 µM, over 46 µM and over 9.22 µM, respectively. The activity change, negative = inhibition is 5.51% in test [2] and -0.0753% in test [3]. The Potency entry in test [6] and in test [7] was “inactive” throughout.

On to `CC1(C)S[C@@H]2[C@H](C(=O)O)N=C(Cc3ccccc3)N2[C@H]1C(=O)O`, for which the Potency in [1] is over 11.4 µM; in test [4], over 46 µM; in [5] it was over 9.22 µM. Moreover, the activity change, negative = inhibition in [2] is 2.18%; in test [3] it was 8.91%. The Potency result in test [6] and in test [7] was “inactive” in each case.

With `CN1CCC[C@@H]1c1cccnc1.O=C(O)c1ccccc1O.O=C([OH2+])c1ccccc1O.O=C([OH2+])c1ccccc1O.O=C([OH2+])c1ccccc1O.[Cu]`, in test [1], the Potency was over 11.4 µM. The activity change, negative = inhibition in test [2] was 0.0867%; in test [3], -1.52%. Also, the activity, negative = inhibition in [8] is 12.5%. Further, the Potency entry in test [6] and in [7] was “inactive” each time.

On to `CC(C)(C)c1ccc(NS(=O)(=O)c2ccc(N)cc2)cc1`, for which the Potency is over 11.4 µM in test [1], over 46 µM in test [4], over 9.22 µM in test [5] and 0.398 µM (active) in test [12]. For the same compound, the results for the activity change, negative = inhibition in test [2] and in test [3] were 3% and -2.46%, respectively. Moreover, the Potency entry in test [6], in [7] and in test [13] was “inactive” throughout.

With `O[C@@H](c1cc(-c2ccccc2)nc2c1ccc1ccccc12)[C@@H]1CCCCN1`, the Potency in [1] was over 11.4 µM; in test [4], over 46 µM; in test [5], over 9.22 µM. Moreover, the activity change, negative = inhibition in test [2] is -3.12%. The activity, negative = inhibition in test [8] was 9.42%. For the same compound, the Potency entry in [6] is “inactive”.

With `COc1ccc(C[C@H](O)CN2CCOCC2)cc1`, the Potency was over 11.4 µM in test [1], over 46 µM in test [4] and over 9.22 µM in [5]. The activity change, negative = inhibition in test [2] was -3.04%. In addition, in test [8], the activity, negative = inhibition is 9.2%. In addition, the Potency result in test [6] and in test [7] was “inactive” throughout.

Consider `O=C(O)[C@H]1CCCC[C@@H]1c1c2ccc(=O)c(O)c-2oc2c(O)c(O)ccc12`, for which the Potency in test [1] is over 11.4 µM; in test [4], over 46 µM; in test [5], over 9.22 µM. The activity change, negative = inhibition in test [2] was -17.7%; in test [3] it was 0.0388%. Moreover, the Potency entry in [7] was “inactive”.

For `COc1ccc(Cc2ccc3[nH]c(=O)cc(C)c3c2)cc1S(=O)(=O)O`, the Potency was over 11.4 µM in test [1], over 46 µM in test [4] and over 9.22 µM in test [5]. Further, in test [2], the activity change, negative = inhibition was 7.37%. Further, the activity, negative = inhibition in test [8] was 5.41%. Also, the Potency entry in [6] and in [7] was “inactive” each time.

For `CN(C)CCC[C@@H]1c2ccccc2Oc2ccc(C(F)(F)F)cc21`, the Potency in test [1] was over 11.4 µM; in test [4], over 46 µM; in [5] it was over 9.22 µM. Besides, the activity change, negative = inhibition in [2] was 21.1%. The activity, negative = inhibition in test [8] is 4.88%. In addition, the Potency result in test [6] and in test [7] was “inactive” each time.
